Data taken from PubChem BioAssay (NCI).
This is part of a sample that, as a whole, favours compounds with a hit. Of some 83,000 tested, about 20% had one in any assay.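 Note: values are percent growth. 100 is the growth of untreated cells, values between 100 and 0 indicate rising inhibition; between -100 and 0 indicates cell death.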 The source made the active and inactive calls. Rule for the calls: active = growth percent below 10; inactive = the rest.

The compounds below were run on RPMI-8226 leukemia (assay: NCI-60 one-dose screen, 48 h (100 = growth as untreated, 0 = no growth, -100 = all killed)). Conditions: 10 µM.

Row | SMILES | growth
1 | COc1cc2cc(C(=O)N3C[C@@H](CCl)c4c3cc(OC(=O)N3CCN(C)[C@@H]5CSSC[C@H]53)c3ccccc43)[nH]c2c(OC)c1OC | -33.9% (active)
2 | CC1=C(CCC=O)C2=C(C)C3(CC3)[C@@](C)(O)C(=O)C2=C1 | 1.91% (active)
3 | COC(=O)C[C@](O)(CCC(C)C)C(=O)O[C@@H]1C(OC)=C[C@]23CCCN2CCc2cc4c(cc2[C@H]13)OCO4 | -30.2% (active)
4 | O=C(/C=C/c1ccc(Cl)cc1)c1nc2ccccc2n1Cc1ccc(F)cc1 | -20.2% (active)
5 | CC[C@]12C=CCN3CC[C@@]4(c5ccc(OC)cc5N(C)[C@H]4[C@@](O)(C(=O)OC)[C@@H]1OC(=O)CCC[P+](C1CCCCC1)(C1CCCCC1)C1CCCCC1)[C@@H]32 | -43.4% (active)
6 | CC1=C2C(=C[C@@](C)(COP(=O)(Oc3ccccc3)Oc3ccccc3)[C@@H]2O)C(=O)[C@@](C)(O)C12CC2 | 9.34% (active)
7 | CC(=O)Oc1ccccc1C(=O)NC([Se])=NC1CCCCC1 | 27.9% (inactive)
8 | CCOP(=O)(CC(F)(F)C(F)(F)F)OCC | 7.92% (active)
9 | CC(C)C[C@H](NC(=O)CNC(=O)C[C@H]1O[C@@H]2OC3(C)CC[C@H]4[C@H](C)CC[C@@H]([C@H]1C)[C@@]24OO3)B(O)O | -14.5% (active)
10 | C[C@H]1[C@@H](Oc2ccc(-c3cn(-c4ccnc5cc(Cl)ccc45)nn3)cc2)O[C@@H]2OC3(C)CC[C@H]4[C@H](C)CC[C@@H]1[C@@]24OO3 | 23% (inactive)
11 | C[C@H]1[C@H](OC(=O)CCC(=O)N(CCCc2cn(-c3ccc([N+](=O)[O-])cc3)nn2)CCNc2ccnc3cc(Cl)ccc23)O[C@@H]2OC3(C)CC[C@H]4[C@H](C)CC[C@@H]1[C@@]24OO3 | 28.7% (inactive)
12 | COc1cc2cc(C(=O)N3C[C@@H](CCl)c4c3cc(OC(=O)N3CCN(C)[C@@H]5CSSC[C@@H]53)c3ccccc43)[nH]c2c(OC)c1OC | -20.4% (active)
13 | COc1cc2cc(C(=O)N3C[C@@H](CCl)c4c3cc(OC(=O)N3CCN(C(=O)CCC(=O)N5CCN(C)CC5)[C@@H]5CSSC[C@@H]53)c3ccccc43)[nH]c2c(OC)c1OC | 6.09% (active)
14 | COC(=O)c1ccc(-n2cc(CCCN(CCNc3ccnc4cc(Cl)ccc34)C(=O)CCC(=O)O[C@@H]3O[C@@H]4OC5(C)CC[C@H]6[C@H](C)CC[C@@H]([C@H]3C)[C@@]46OO5)nn2)cc1 | 19.7% (inactive)
15 | O=C([Se]C1C=CCCC1)c1ccc(C(=O)[Se]C2C=CCCC2)s1 (centres undefined) | -43.1% (active)
16 | O=C(/C=C/c1cccc(Br)c1)c1nc2ccccc2n1Cc1ccc(F)cc1 | -24.7% (active)
17 | CC[C@]12C=CCN3CC[C@@]4(c5ccc(OC)cc5N(C)[C@H]4[C@@](O)(C(=O)OC)[C@@H]1OC(=O)CCC[P+](c1ccc(C)cc1)(c1ccc(C)cc1)c1ccc(C)cc1)[C@@H]32 | -56.3% (active)
18 | O=C(NC([Se])=NC1CCCCC1)c1ccccc1 | 56.2% (inactive)
19 | O=C(/C=C/c1ccc(F)cc1)c1nc2ccccc2n1Cc1ccc(F)cc1 | -27.1% (active)
20 | O=C(/C=C/c1ccccc1)c1nc2ccccc2n1Cc1ccc(Br)cc1 | -23.1% (active)

Row | SMILES | growth
21 | C=CC[Se]C(=O)c1cncc(C(=O)[Se]CC=C)c1 | -42.2% (active)
22 | COc1ccc(OC)c(/C=C/C(=O)c2nc3ccccc3n2Cc2ccc(F)cc2)c1 | -36.8% (active)
23 | O=C(/C=C/c1ccc(F)cc1)c1nc2ccccc2n1Cc1ccc(Br)cc1 | -34.7% (active)
24 | CC[C@]12C=CCN3CC[C@@]4(c5ccc(OC)cc5N(C)[C@H]4[C@@](O)(C(=O)OC)[C@@H]1OC(=O)CCCC[P+](c1ccc(C)cc1)(c1ccc(C)cc1)c1ccc(C)cc1)[C@@H]32 | -46% (active)
25 | CC(C)N=C([Se])NC(=O)c1cccs1 | -4.48% (active)
26 | CC1=C(CCC=NNC(N)=O)C2=C(C)C3(CC3)[C@@](C)(O)C(=O)C2=C1 | 1.7% (active)
27 | Cc1ccc2[nH]c(=S)n(-c3ccc(F)cc3)c(=O)c2c1 | 91.5% (inactive)
28 | C#CC[Se]C(=O)c1ccc2n[se]nc2c1 | 21.3% (inactive)
29 | CC1=C(COCCOC(=O)c2ccc(S(=O)(=O)F)cc2)C2=C(C)C3(CC3)[C@@](C)(O)C(=O)C2=C1 | 76.4% (inactive)
30 | CC12CCC3(CCC(=O)NCCCNc4ccnc5cc(Cl)ccc45)[C@@](C)(OO[C@]3(C)O1)O2 | 22.2% (inactive)
31 | O=C(/C=C/c1ccc(Br)cc1)c1nc2ccccc2n1Cc1ccc(Br)cc1 | -9.14% (active)
32 | COC(=O)CCn1c(-c2ccc(-n3cc(-c4ccc(O[C@H]5O[C@@H]6OC7(C)CC[C@H]8[C@H](C)CC[C@@H]([C@H]5C)[C@@]68OO7)cc4)nn3)cc2)nc2ccccc21 | 20.3% (inactive)
33 | CC1=C(C=O)C2=C(C)C3(CC3)[C@@](C)(O)C(=O)C2=C1 | 17.1% (inactive)
34 | N#C[Se]CC(=O)Nc1cccc(C(F)(F)F)c1 | 10.2% (inactive)
35 | CCC[Se]C(=O)c1ccc(C(=O)[Se]CCC)s1 | -5.8% (active)
36 | C[C@H]1[C@@H](CC(=O)N[C@@H](Cc2coc3ccccc23)B(O)O)O[C@@H]2OC3(C)CC[C@H]4[C@H](C)CC[C@@H]1[C@@]24OO3 | -7.66% (active)
37 | O=C(/C=C/c1ccco1)c1nc2ccccc2n1Cc1ccc(F)cc1 | 25.2% (inactive)
38 | COC(=O)C[C@](O)(CCC(C)C)C(=O)O[C@H]1C(OC)=C[C@@]23CCCN2CCc2cc4c(cc2[C@@H]13)OCO4 | -19.5% (active)
39 | C[C@H]1[C@H](OC(=O)CCC(=O)N(CCCc2cn(-c3ccc(C#N)cc3)nn2)CCNc2ccnc3cc(Cl)ccc23)O[C@@H]2OC3(C)CC[C@H]4[C@H](C)CC[C@@H]1[C@@]24OO3 | 27% (inactive)
